40 compounds from ChEMBL document CHEMBL1157539, “Thousands of chemical starting points for antimalarial lead identification” (Nature, 2010) can be followed below.

This test relates to HepG2. The experiment in a line: GSK_TCMDC: Percent inhibition of human HepG2 cell line. Test compounds present at 10uM. It counts as functional.
The compound `O=C(Nc1ccc(-c2cccc(-c3nc4cc(F)ccc4[nH]3)c2)cc1)Nc1ccc(Cl)c(Cl)c1` returned an Inhibition of 68%.

Compound `Cc1cc(N(C)C)nc(Nc2ccc(NC(=O)C3CCCCC3)cc2)n1` registered an Inhibition of 3%.

With `OC(CNCc1ccccc1OCc1ccccc1)c1cccc(I)c1` (stereo not given), the Inhibition was determined as 2%.

For the compound `CN(C)CCNC(=O)NC1CN(c2ncnc3cc(-c4ccccc4)sc23)C1.O=C(O)C(F)(F)F`, the Inhibition was 7%.

`Br.CCn1c2c(c(=N)c3ccccc31)CCC2` displayed an Inhibition of 11%.

As for `CCOc1c(CNCCCCCCNCc2ccc3ccccc3c2OCC)ccc2ccccc12.CS(=O)(=O)O`, the Inhibition was 100%.

`Cc1ccc(CNC(=O)[C@H](CC(C)C)Nc2cc(C)nc(NCC3CCCCC3)n2)cc1.O=C(O)C(F)(F)F` registered an Inhibition of 6%.

`c1nc2nc3c(c(Nc4ccc5c(c4)CCC5)n2n1)CCC3`: the Inhibition worked out at 0%.

`CCOc1ccc(C2CCN(CCCCNC(=O)c3ccc(NC(=O)c4ccc(Cl)cc4)cc3)CC2)c(Cl)c1`: the Inhibition is reported as 32%.

For the compound `Cc1cc(NC(=O)c2cc(S(=O)(=O)N3CCCCC3)ccc2C)no1`, the Inhibition is on record as 0%.

As for `CN(C)C1CCN(CC#Cc2cc3ncnc(Nc4ccc(OCc5cccc(F)c5)c(Cl)c4)c3s2)CC1`, the Inhibition stood at 34%.

`CCN(CCCN1CCCCC1)c1cc(C)nc(Nc2ccc(F)c(C(F)(F)F)c2)n1.O=C(O)C(F)(F)F` showed an Inhibition of 32%.

In turn, `CCc1cccc2c(C#N)cn(CC(=O)NCCc3ccccc3)c12` gave an Inhibition of 1%.

`O=C(NC1CCCCN(Cc2ccccc2O)C1)c1cc(F)cc(F)c1.O=C(O)C(F)(F)F` (stereo not given) yielded an Inhibition of 7%.

`O=C(Cc1cccc(Cl)c1)Nc1cccc(-c2c[nH]c3nc(Nc4ccccc4)ncc23)c1.O=C(O)C(F)(F)F` yielded an Inhibition of 5%.

For `Cc1cccc2nc(-c3ccc(-c4ccc(CN5CCN(CC6CCCN(C)C6)CC5)cc4)cc3)[nH]c12.O=C(O)C(F)(F)F` (stereo not given), the Inhibition worked out at 91%.

Compound `OC[C@H]1CCCN1CC#Cc1cc2c(Nc3ccc(OCc4cccc(F)c4)c(Cl)c3)ncnc2s1` registered an Inhibition of 13%.

The compound `CCOC(=O)c1c(CN2CCCC2)n(-c2ccccc2)c2cc(Br)c(O)cc12` displayed an Inhibition of 0%.

Regarding `CCc1ccc2nc(-c3ccc(F)cc3)nc(SCC(=O)Nc3sc(C)c(C)c3C#N)c2c1`, the Inhibition is on record as 0%.

`COc1cc(OC)c2c(C)cc(NCCCn3ccnc3)nc2c1` had an Inhibition of 6%.

In turn, `NC(=O)c1ccc(NCC(=O)Nc2cccc(-c3cccc(-c4nc5cc(C(F)(F)F)ccc5[nH]4)c3)c2)cc1` gave an Inhibition of 32%.

`Cl.N#Cc1ccc2c(c1)CCN(CCC1CCC(NC(=O)/C=C/c3c[nH]c4c(Br)cccc34)CC1)CC2` (stereo not given) showed an Inhibition of 32%.

In turn, `COc1cccc(NC(=O)c2ccc(NCCCN3CC(C)CC(C)C3)c([N+](=O)[O-])c2)c1` (stereo not given) showed an Inhibition of 14%.

In turn, `COc1ccc(C2CCN(CCN3CCC(NC(=O)c4cccc(-c5ccncc5)c4)CC3)CC2)c(OC)c1` showed an Inhibition of 7%.

As to `Cc1cc(Nc2ccc(Oc3ccc(Cl)cc3)cc2)nc(N)n1`, the Inhibition was 49%.

Regarding `O=C(Cc1ccccn1)Nc1cccc(-c2cccc(-c3nc4cc(C(F)(F)F)ccc4[nH]3)c2)c1`, the Inhibition is 26%.

For `COc1c(CCNCCCCNCCc2cc(Cl)c3ccccc3c2OC)cc(Cl)c2ccccc12.CS(=O)(=O)O`, the Inhibition is recorded as 99%.

`CN(C)CCCNCc1ccc(-c2ccc(CNCCOc3ccccc3)cc2)cc1.O=C(O)C(F)(F)F` gave an Inhibition of 27%.

In the case of `O=[N+]([O-])c1ccc2c(c1)c1ccccc1n2Cc1ccccc1O`, the Inhibition is listed as 0%.

Turning to `O=C(Nc1cccc(CN2CCCN(Cc3cccc(Cl)c3)CC2)c1)c1ccc(Cl)c(Cl)c1.O=C(O)C(F)(F)F`, the Inhibition is listed as 18%.

For the compound `CCCN(CCC)CCCN(CCCN(CCC)CCC)c1cc(C)nc(Nc2ccc3cc(Br)ccc3c2)n1.Cl`, the Inhibition came out at 99%.

`CC(C)Oc1cc2c(cc1NS(=O)(=O)c1ccc(-c3ccc(Cl)cc3)cc1F)CCN(C)CC2.Cl` had an Inhibition of 29%.

`CC(CN1CCN(C)CC1)C(=O)Nc1cccc(-c2ccc(-c3nc4cc(F)ccc4[nH]3)cc2)c1` (stereo not given) registered an Inhibition of 10%.

In the case of `CCNCc1ccc(-c2cc3ncnc(Nc4ccc(OCc5cccc(F)c5)c(Cl)c4)c3s2)[nH]1`, the Inhibition is on record as 22%.

With `COc1ccc(NC(=O)Nc2cccc(-c3cccc(-c4nc5cccc(C)c5[nH]4)c3)c2)cc1`, the Inhibition turned out to be 0%.

Compound `COc1ccc(CN(C)CCCc2ccc(NC(=O)c3cc4ccccc4[nH]3)cc2)cc1OC.O=C(O)/C=C/C(=O)O` registered an Inhibition of 39%.

`CC(=O)c1sc2ccccc2c1O`: the Inhibition is listed as 14%.

`COc1cc(-c2ccc(-c3cnc(N)nc3OC)[nH]2)cc(OC)c1OC`: the Inhibition is on record as 0%.

`CCc1nc(N)nc(N)c1-c1ccc(C(C)(C)C)cc1` yielded an Inhibition of 27%.

In turn, `COc1ccccc1CN1CCC(NC(=O)c2ccc(-c3cccc(Cl)c3)s2)CC1.O=C(O)C(F)(F)F` showed an Inhibition of 49%.
